The campaign covered roughly 360,000 compounds. About 11,000 (3.1%) were called active. Another 2% or so got no clear call; they are omitted. The sample holds actives, similar compounds and a random draw of the others, so the mix is not that of the screen. Values without a mark were called inactive. Rule as the data show it: active = fluorescence intensity above about 16000; inconclusive = no clear call, values can overlap the other calls; inactive = below that.

A short description of the experiment: compound fluorescence in toxin protease inhibitor counterscreen, primary screen, artefact control for toxin protease inhibitor project, biochemical, multiplex microsphere, HTS (AID 624483). Conditions: compound autofluorescence counterscreen, microsphere flow cytometry; active compounds read high. For orientation: The purpose of a counterscreen is to sort out artefacts and off-target activity.
For `CCn1c(=N)c(S(=O)(=O)c2ccc(F)cc2)cc2c(=O)n3ccccc3nc21`, the fluorescence intensity was 2990. In the case of `Cc1occc1C(=O)Nc1cccc(Cn2cccn2)c1`, the fluorescence intensity is 16800 (active). The figure for `CCOc1ccc(-c2cn(S(=O)(=O)c3cccc4nsnc34)nc2N)cc1` is 4610; for `O=C(NCC1CCCO1)/C(=C/c1ccc(Cl)cc1)NC(=O)c1ccccc1` (stereo not drawn) it is 2550. The figure for `O=C(O)c1ccc(COc2c(F)c(F)cc(F)c2F)o1` is 5310. The figure for `O=C(COc1ccc(Br)cc1)OCC(=O)c1ccc[nH]1` is 3140; for `Cc1ccc(NC(=S)N/N=C2/CCCc3c(C)cc(C)cc32)cc1` it is 20600 (active). As for `CCOC(=O)c1cnn(Cc2ccccc2Cl)c1N`, the fluorescence intensity was 24600 (active). As to `COc1ccc(S(=O)(=O)Nc2cccnc2)c(Cl)c1Cl`, the fluorescence intensity is 3840. The figure for `O=C(NCc1ccc(F)cc1)C(c1ccccc1)N(C(=O)c1csnn1)C1CC1` (stereo not drawn) is 2770; for `c1ccc2c(CSCc3nc4ccccc4[nH]3)cccc2c1` it is 21700 (active).

On to `Cc1ccc(CNC(=O)c2ccccc2CCc2ccccc2)cc1`, for which the fluorescence intensity was 13000.

As for `COc1cccc(C(O)c2ncc(-c3ccc4ccccc4c3)[nH]2)c1` (stereo not drawn), the fluorescence intensity is 4120. The figure for `COc1ccc(C=C2CCC3C(CCCC34OCCO4)C2=O)cc1` (stereo not drawn) is 2890; for `Cc1c(C(C)CCCO)oc(=O)c2c1Oc1c(C)c(C(C)C[C@@H](C)O)oc(=O)c1C2` (stereo partly drawn) it is 3640; for `COc1ccc(CCN2C(=O)c3[nH]nc(-c4ccccc4O)c3C2c2ccc(C)cc2)cc1OC` (stereo not drawn) it is 17800 (active). For `Cc1cccc(NC(=O)C2CCCN2S(=O)(=O)c2ccc(F)cc2)c1C` (stereo not drawn), the fluorescence intensity is 12300. The figure for `c1ccc2cc3[nH]c(CN4CCCCC4)nc3cc2c1` is 5430; for `Cn1c(=O)oc2cc(S(=O)(=O)NCCC(=O)NCc3ccccc3Cl)ccc21` it is 4110. The figure for `Cn1nnnc1SCC(=O)N1CCN(C(c2ccccc2)c2ccccc2)CC1` is 3570. The figure for `CC(=O)C1=CCC(c2ccccc2)N(S(=O)(=O)c2ccc(C)cc2)C1` (stereo not drawn) is 4360.

As for `COc1ccc2c(c1)CCc1c(C(=O)Nc3c(C)n(C)n(-c4ccccc4)c3=O)noc1-2`, the fluorescence intensity was 21100 (active). The figure for `Cc1noc(C)c1C(=O)NCC1COc2ccccc2O1` (stereo not drawn) is 6410; for `Cn1c(=O)c2c(nc(SCCNS(=O)(=O)c3ccccc3)n2C)n(C)c1=O` it is 10500; for `Clc1ccc(Cl)c(Oc2ccc(Oc3nc(Cl)ccc3Cl)cc2)n1` it is 16400 (active).

Turning to `OC(c1ccc(F)cc1)c1ncc(-c2cccc(C(F)(F)F)c2)[nH]1` (stereo not drawn), the fluorescence intensity was 2920.

As for `COc1ccc(CCNC(=O)c2ccc3c(c2)NC(=O)C(N2CCOCC2)S3)cc1OC` (stereo not drawn), the fluorescence intensity was 3710. The figure for `O=c1onc(-c2c(F)cccc2F)n1-c1ccccc1Cl` is 4210.

The values above are taken from PubChem BioAssay AID624483 (NMMLSC, 2012).
